PubChem BioAssay
Active and inactive are the calls of the source. Unless noted, no rule for the calls is given here.

Legend:
[1] = tested on: Wnt5a (protein binding on small-molecule microarray); assay: Wnt5a binders on small-molecule microarray, primary screen, biophysical, 635/667 nm fluorescence (AID 1142); conditions: 635 nm fluorescence, higher = more signal;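 also: fluorescence read at 667 nm with signal to noise per printed feature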
[2] = cell viability in Huh7 cells, primary screen, cytotoxicity control for HCV replication inhibitor project, CellTiter-Glo luminescence, basal, 48 h (AID 1143); conditions: Huh7 HCV replicon, higher = more signal, called active from +8 up or from −8 down;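 also: Huh7 hepatoma cells carrying a hepatitis C replication reporter with no stimulus; test concentration not given here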
[3] = P. aeruginosa biofilm formation inhibitors, primary screen, PAO1 strain, BacTiter-Glo luminescence, LB-PBS (AID 1144); conditions: 12 h, higher = more signal
[4] = CREB reporter modulators without forskolin, primary screen, cell-based, PC12, CRE-LacZ reporter, unstimulated (AID 1145); conditions: no forskolin, luminescence, 4.5 h, higher = more signal, called active from +8 up or from −8 down
[5] = CREB reporter modulators under forskolin, primary screen, cell-based, PC12, CRE-LacZ reporter, forskolin-stimulated (AID 1146); conditions: luminescence, 4.5 h, higher = more signal, called active from +8 up or from −8 down;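 also: PC12 cells with 6xCRE LacZ reporter stimulated by forskolin 10 µM; beta-galactosidase reporter signal reflecting CREB driven transcription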
[6] = molecular target: Streptavidin (Streptomyces avidinii) (UniProt P22629); assay: streptavidin binders on small-molecule microarray, primary screen, artefact control for SMM compound annotation, biophysical, 635/667 nm fluorescence (AID 1147); conditions: streptavidin binding, higher = more signal;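 also: signal reflects streptavidin binding to arrayed compounds as a control protein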
Sequence of Streptavidin (Streptomyces avidinii) (P22629 whole entry, looked up): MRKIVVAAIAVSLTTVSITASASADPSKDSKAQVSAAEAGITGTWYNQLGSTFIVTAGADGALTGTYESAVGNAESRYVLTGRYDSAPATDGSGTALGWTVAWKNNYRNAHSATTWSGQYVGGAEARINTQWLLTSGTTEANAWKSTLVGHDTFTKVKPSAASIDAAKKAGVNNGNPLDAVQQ

[7] = small-molecule binders of probe aInhba, primary screen, biochemical, small-molecule microarray, 635/667 nm fluorescence (AID 1148); conditions: higher = more signal;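 also: score merges 667nm spot fluorescence with signal-to-noise for antibody binding to printed compounds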
Torsin-1A (Homo sapiens) [8] = molecular target: Torsin-1A (Homo sapiens) (UniProt O14656); assay: torsin A binders from cell lysate, primary screen, small-molecule microarray, wild-type, 635/667 nm (AID 1149); conditions: COS7 hTOR1A-WT lysate, 635 nm fluorescence, higher = more signal
Sequence of Torsin-1A (Homo sapiens) (O14656 whole entry, looked up): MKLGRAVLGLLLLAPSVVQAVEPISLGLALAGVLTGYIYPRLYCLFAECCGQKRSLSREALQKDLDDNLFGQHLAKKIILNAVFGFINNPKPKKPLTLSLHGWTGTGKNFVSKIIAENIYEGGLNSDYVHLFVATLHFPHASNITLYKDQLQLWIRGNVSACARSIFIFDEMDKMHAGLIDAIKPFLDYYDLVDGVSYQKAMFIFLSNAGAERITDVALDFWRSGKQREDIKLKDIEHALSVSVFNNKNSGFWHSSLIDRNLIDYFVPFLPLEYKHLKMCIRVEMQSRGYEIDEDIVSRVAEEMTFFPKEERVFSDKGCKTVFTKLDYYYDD

Torsin-1A (Homo sapiens) [9] = molecular target: Torsin-1A (Homo sapiens) (UniProt O14656); assay: small-molecule binders of mutant TOR1A in lysate, primary screen, cell lysate, small-molecule microarray, COS7 lysate, 635/667 nm fluorescence (AID 1150); conditions: COS7 hTOR1A mutant lysate, 635 nm fluorescence, higher = more signal;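 also: score pools 667 nm emission and signal to noise measuring lysate protein binding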
[10] = tested on: Sonic hedgehog protein (Shh); assay: small-molecule binders of Shh protein, primary screen, biochemical, small-molecule microarray, 635/667 nm fluorescence (AID 1151); conditions: small-molecule microarray binding, 635 nm fluorescence; higher = more signal;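 also: Shh protein binding to compounds spotted on small-molecule microarray slides; score combines spot fluorescence intensity with signal-to-noise across triplicate slides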

SMILES | composite z-score [1] | z-score [2] | z-score [3] | z-score [4] | z-score [5] | composite z-score [6] | composite z-score [7] | composite z-score (Torsin-1A (Homo sapiens) [8]) | composite z-score (Torsin-1A (Homo sapiens) [9]) | composite z-score [10]
C=C[C@H](CO[Si](CC)(CC)CC)N(Cc1ccc(OC(C)=O)c(OC)c1)S(=O)(=O)c1ccc(Br)cc1 | 0.157 | -4.96 (inactive) | 0.451 (inactive) | -0.263 (inactive) | 0.685 (inactive) | 1.61 | 0.403 | 0.837 | 0.671 | 1.15
COc1ccc(C(=O)Nc2ccc(CN3C(=O)[C@]4(O[C@H](CCO)[C@@H]([Si](C)(C)c5ccc(OC)cc5)[C@@H]4C)c4ccccc43)cc2)cc1 | 0.406 | -7.95 (inactive) | -0.925 (inactive) | 8.84 (active) | -1.89 (inactive) | 0.566 | 0.0014 | 0.108 | 0.165 | 1.48
CO[C@H]1O[C@H](CO)[C@@H](OC(=O)Nc2ccc(C(F)(F)F)cc2)[C@H](OC(=O)Nc2ccc3c(c2)OCO3)[C@@H]1OC(=O)Nc1ccc2c(c1)OCO2 | 0.246 | -4.31 (inactive) | 0.999 (inactive) | 0.652 (inactive) | -1.93 (inactive) | 0.273 | -0.157 | 1.81 | 1.23 | 0.57
CC(C)NC(=O)[C@@]1(c2ccc([N+](=O)[O-])cc2)CC(=O)N(C2CCCCC2)[C@@H]1c1ccc(CO)cc1I | -0.0239 | -4.27 (inactive) | 1.11 (inactive) | 1.04 (inactive) | -0.727 (inactive) | -0.154 | 0.0497 | 0.0498 | 0.242 | -0.241
COCCOC(=O)N1C(=O)[C@@]2(c3cc(C#CCNC(N)=O)ccc31)[C@H](C(=O)N1CCN(c3ncccn3)CC1)[C@H]1C(=O)O[C@H](c3ccccc3)[C@H](c3ccccc3)N1[C@@H]2c1ccc(OCCO)cc1 | 0.344 | 0.0164 (inactive) | -0.82 (inactive) | 1.04 (inactive) | -0.0748 (inactive) | 0.619 | 0.0154 | 1.44 | 0.453 | 0.911
Cc1nc2cc(Br)ccc2c(=O)o1 | 0.119 | -1.66 (inactive) | -1.06 (inactive) | -0.464 (inactive) | -1.27 (inactive) | 0.498 | 0.0319 | 0.842 | 0.642 | 0.113
COC(=O)[C@H](Cc1ccccc1)N[C@@H](/C=C/C1CC1)[C@H](O)Cc1ccccc1 | 1.2 | -0.389 (inactive) | 0.186 (inactive) | 1.31 (inactive) | 0.15 (inactive) | 0.648 | -0.231 | 0.324 | 0.341 | -0.21
CCCC#C[Si](O[C@H](CC)c1cn(Cc2cccc(Cl)c2)nn1)(C(C)C)C(C)C | 0.227 | -1 (inactive) | -0.618 (inactive) | -0.505 (inactive) | -0.558 (inactive) | 0.379 | 0.192 | 0.882 | 0.244 | 0.773
COC(=O)[C@@]1(CCC(=O)OC(C)(C)C)N=C(c2ccc(OCCCO)cc2)O[C@H]1c1ccccc1N=[N+]=[N-] | 0.174 | -4.35 (inactive) | -0.656 (inactive) | 2.68 (inactive) | -1.21 (inactive) | -0.0572 | -0.101 | -0.184 | -0.143 | 0.696
O=C(c1ccccc1)N1C(=O)[C@@]2(Cc3ccccc31)N=C(c1ccc(OCCCO)cc1)O[C@H]2c1ccccc1 | 0.54 | -4.44 (inactive) | 0.849 (inactive) | 1.11 (inactive) | 1.28 (inactive) | 0.353 | 0.346 | 0.388 | 1.01 | 1.27
CC1(C)C2C=C(C(O)C3C=CC4C(=O)NC(=O)C4N3Nc3ccc(Cl)cc3Cl)C[C@@H]1C2 (stereo not given in full) | 0.696 | -2.39 (inactive) | -0.418 (inactive) | 1.19 (inactive) | -0.0073 (inactive) | 0.961 | 0.0236 | -0.0995 | 1.09 | -0.193
[N-]=[N+]=Nc1ccccc1[C@H]1OC(c2ccc(OCCCO)cc2)=N[C@@]1(CCS(=O)(=O)c1ccccc1)C(=O)NCC(O)CO (stereo not given in full) | 0.751 | -1.46 (inactive) | 0.732 (inactive) | 0.848 (inactive) | -0.249 (inactive) | 1.29 | 0.15 | 1.26 | 0.774 | -1.02
[N-]=[N+]=NCc1ccccc1[C@@H]1OC(c2ccc(OCCCO)cc2)=N[C@]1(Cc1ccccc1)C(=O)NCC(O)CO (stereo not given in full) | 0.334 | -1.58 (inactive) | 0.0756 (inactive) | 1.27 (inactive) | -0.757 (inactive) | 0.255 | 0.84 | 0.281 | 0.294 | -0.492
O=C1C2C=CC(C(O)Cc3ccccc3)N(n3cnnc3)C2C(=O)N1Cc1ccccc1 (stereo not given) | 0.0769 | 0.0633 (inactive) | 0.0973 (inactive) | -0.0696 (inactive) | -0.413 (inactive) | 0.0646 | -0.0118 | -0.0992 | 1.05 | -0.373
